An excerpt weighted towards active compounds, which were near 0.5% of everything screened.
Tat transport = E. coli Tat transport inhibition; E. coli MC4100 TorA-mCherry Tat export, fluorescence; inhibition, % at 10 µM; 0.036% of 340,000 active;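 active means mean replicate inhibition at least 50% and at least half of replicates individually reaching 50%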;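 further: exported cargo escapes ClpAP degradation while cytoplasmic cargo is degraded and loses fluorescence; 0% = median of neutral control wells and 100% = median of NaSCN control wells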
E coli growth-1 = reduces bacterial viability in AddAB counter-screen; E. coli V3065 growth, OD600 absorbance, 18 h; inhibition, % at 11.9 µM; 0.27% of 330,000 active;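 active means inhibition above the campaign's mean inhibition across all tested compounds plus 3 SD, cut at about 9.9% in these data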;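 further: uninfected addAB+ strain grown without phage in ampicillin broth; 0% = DMSO wells and 100% = ciprofloxacin 0.95 µg/ml wells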
AddAB inh = less growth of phage-infected E. coli with AddAB | E. coli expressing H. pylori AddAB, absorbance growth | inhibition, % at 11.9 µM | 0.29% of 330,000 active | AID 435030; in the data active means inhibition above about 12%;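 further: 0% = vehicle wells of infected cells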
E coli growth-2 = blocks Escherichia coli growth; OD600, 23 h; hits give low values; OD600 absorbance (concentration not given with the values); 0.21% of 330,000 active;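 active means OD600 absorbance below the run mean of sample wells minus 3.6 SD, in any replicate, cut at about 0.56 in these data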
phage Ecoli inh = E. coli growth loss with phage present; growth absorbance; inhibition, % at 11.9 µM; 0.26% of 360,000 active; in the data active means inhibition above about 11%
AddAB conf = confirmation screen: growth loss of phage-infected E. coli expressing H. pylori AddAB | inhibition, % at 11.9 µM | E. coli V3065 expressing H. pylori AddAB, T4 phage, OD; T4 phage with gene 2 nonsense mutations | 64% of 880 active | shares compounds with AddAB inh;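 active means mean inhibition above a set limit taken from the earlier primary screen, cut at about 13% in these data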;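 further: higher means less bacterial growth since AddAB block lets phage replicate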
RecBCD counter = reduces growth of phage-infected RecBCD+ E. coli, AddAB inhibitor counter-screen. E. coli V66 + mutant T4 phage, OD growth. inhibition, % at 11.9 µM. shares compounds with AddAB inh. AID 488955. 73% of 880 active;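 active means mean inhibition above the mean of solvent-only control wells plus 3 SD, cut at about 4% in these data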;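 further: optical density read after an 18 h incubation at 37 °C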
bact viab count = counter-screen: bacterial growth inhibition; AID 488956; inhibition, % at 11.9 µM; 35% of 880 active; bacterial viability, absorbance (AddAB counterscreen); shares compounds with AddAB inh; in the data active means inhibition above about 25%
An asterisk follows results filed as active.

What do the screens show for `Cc1ccc(N2CC(NS(=O)(=O)c3cccs3)CC2=O)cc1` (stereo not drawn)?
Tat transport: -1.3; E coli growth-1: 98.1*; AddAB inh: 98.3*; E coli growth-2: 0.634; phage Ecoli inh: 4.3; AddAB conf: 0.1; RecBCD counter: 2.1; bact viab count: 2.7

What do the screens show for `CCN(CC)CCNC(=O)c1cn(CC)c2cc(N3CCN(C(=O)c4ccco4)CC3)c(F)cc2c1=O`?
Tat transport: 12.7; E coli growth-1: 65.1*; AddAB inh: 67.6*; E coli growth-2: 0.074*; phage Ecoli inh: 7.6; AddAB conf: 97.8*; RecBCD counter: 6.6*; bact viab count: 89.4*

Results for COc1ccc(CNC(=O)C2CCN(S(=O)(=O)c3cccc4cccnc34)CC2)cc1 ?
Tat transport: 2.6; E coli growth-1: 2.1; AddAB inh: 13.5*; E coli growth-2: 0.689; phage Ecoli inh: 2.6; AddAB conf: -5.7; RecBCD counter: 0.2; bact viab count: -3.4

How did O=C(NCc1ccccc1)C1CCN(S(=O)(=O)c2cccc3cccnc23)CC1 do in these assays?
Tat transport: -0.7; E coli growth-1: -2.0; AddAB inh: 1.2; E coli growth-2: 0.743; phage Ecoli inh: 2.0

What do the screens show for `CCCCN1CCC2C=CCC(C(=O)Nc3ccc(Cl)c(C(F)(F)F)c3)C2C1=O` (stereo not drawn)?
E coli growth-2: 0.722

What do the screens show for `CC1C(=O)N2CCCc3cc(S(=O)(=O)N(C)c4ccccc4)cc1c32` (stereo not drawn)?
Tat transport: -1.0; E coli growth-1: 23.0*; AddAB inh: 43.9*; E coli growth-2: 0.658; phage Ecoli inh: -1.6; AddAB conf: 1.4; RecBCD counter: -2.1; bact viab count: -0.1

How did O=C(NC(=S)NNC(=O)c1ccccc1O)c1ccc(F)cc1 do in these assays?
Tat transport: 4.5; E coli growth-1: 15.7*; AddAB inh: 12.7*; E coli growth-2: 0.723; phage Ecoli inh: 10.2; AddAB conf: 15.2*; RecBCD counter: 18.4*; bact viab count: 16.1

How did Cc1cc(C)nc(Nc2cccc(C(F)(F)F)c2)n1 do in these assays?
Tat transport: -3.1; E coli growth-1: -1.6; AddAB inh: 3.2; E coli growth-2: 0.674; phage Ecoli inh: 3.6

How did O=C(C=Cc1ccccc1O)c1ccccc1O do in these assays?
Tat transport: -3.6; E coli growth-2: 0.57; phage Ecoli inh: 1.8

Results for CC(=NNC(=O)c1ccccc1Cl)c1ccccn1 ?
E coli growth-2: 0.627

Results for CC1C(C#N)=C(N)OC2=C1C(=O)CC(c1ccccc1)C2 (stereo not drawn) ?
Tat transport: 4.2; E coli growth-1: 73.5*; AddAB inh: 97.1*; E coli growth-2: 0.692; phage Ecoli inh: 0.6; AddAB conf: 0.3; RecBCD counter: 0.9; bact viab count: -1.1

What do the screens show for `Cc1ccc(S(=O)(=O)NCc2ccc3[nH]c(C)cc3c2)cc1`?
Tat transport: 1.8; E coli growth-1: 3.1; AddAB inh: 1.0; E coli growth-2: 0.66; phage Ecoli inh: 1.8

How did O=[N+]([O-])c1ccc(NN=Cc2cccn2-c2ccccc2)nc1 do in these assays?
E coli growth-2: 0.701

What do the screens show for `CCN1CCN(C(=O)N(c2ccccc2)c2ccccc2)CC1`?
Tat transport: 1.2; E coli growth-1: -2.2; AddAB inh: -3.9; E coli growth-2: 0.694; phage Ecoli inh: 1.8

What do the screens show for `CCn1cc(C(=O)NCc2ccncc2)c(=O)c2cc(F)c(N3CCN(C(=O)c4ccco4)CC3)cc21`?
E coli growth-1: 91.6*; AddAB inh: 98.3*; E coli growth-2: 0.071*; phage Ecoli inh: 2.9; AddAB conf: 98.8*; RecBCD counter: 8.0*; bact viab count: 88.0*

What do the screens show for `O=C(NC(=S)NNC(=O)c1ccccc1O)c1cccs1`?
Tat transport: 2.8; E coli growth-1: 6.1; AddAB inh: 12.8*; E coli growth-2: 0.537; phage Ecoli inh: 9.2; AddAB conf: 22.1*; RecBCD counter: 19.7*; bact viab count: 13.4

How did COc1ccc2c(c1[N+](=O)[O-])CCCC2=NOC(=O)c1cccc2ccccc12 do in these assays?
E coli growth-2: 0.802

How did O=C(NC(=S)NNC(=O)c1ccccc1O)c1ccccc1 do in these assays?
Tat transport: inconclusive; E coli growth-1: 10.4*; AddAB inh: 12.6*; E coli growth-2: 0.577; phage Ecoli inh: 9.9; AddAB conf: 10.5; RecBCD counter: 17.1*; bact viab count: 15.0

What do the screens show for `O=C(CCNC(=O)c1ccco1)Nc1cccc(Br)c1`?
Tat transport: -7.3; E coli growth-1: 2.2; AddAB inh: 14.3*; E coli growth-2: 0.674; phage Ecoli inh: 3.2; AddAB conf: 6.9; RecBCD counter: 3.5; bact viab count: 1.2

What do the screens show for `Cc1cccc(-n2ncc3c(N4CCC5(CC4)OCCO5)ncnc32)c1`?
Tat transport: -3.5; E coli growth-1: 4.6; AddAB inh: 31.6*; E coli growth-2: 0.736; phage Ecoli inh: 1.8; AddAB conf: 3.1; RecBCD counter: -0.1; bact viab count: -0.6

Results for N/C(=N/OC(=O)c1ccccc1Cl)c1ncc([N+](=O)[O-])s1 ?
Tat transport: -11.4; E coli growth-1: 10.2*; AddAB inh: 14.0*; phage Ecoli inh: 2.9; AddAB conf: 37.4*; RecBCD counter: 3.5; bact viab count: 9.3

What do the screens show for `Cc1ccc(/C=C2\C(=O)Nc3ccccc32)o1`?
Tat transport: 3.3; E coli growth-1: 19.0*; AddAB inh: 61.6*; E coli growth-2: 0.512*; phage Ecoli inh: 16.8*; AddAB conf: 98.1*; RecBCD counter: 13.7*; bact viab count: 44.2*

How did O=C1NCCCC1C(=O)N1CCCCC1 (stereo not drawn) do in these assays?
Tat transport: 5.6; E coli growth-1: 0.8; AddAB inh: 0.1; E coli growth-2: 0.636; phage Ecoli inh: 3.8

Results for COCCN1C(=NCCCOC(C)C)NC(c2ccccc2)C(C(=O)OC)=C1C (stereo not drawn) ?
E coli growth-2: 0.714

Results for CCCOc1ccc(C=NNC(=O)CCc2n[nH]c(=O)[nH]c2=O)cc1OC ?
E coli growth-2: 0.691

Results for Cc1cc(/C=N/n2c(COc3ccccc3)nc3ccccc3c2=O)c(O)c([N+](=O)[O-])c1 ?
Tat transport: 2.0; E coli growth-1: 13.1*; AddAB inh: 14.7*; phage Ecoli inh: 10.1; AddAB conf: 10.4; RecBCD counter: 14.2*; bact viab count: 8.5

Bioassay records from PubChem BioAssay.
